Only some compounds are listed: those with a hit (about 0.74% of all), similar ones and a draw of the others.
BLM helicase inh – blocks DNA unwinding by human BLM helicase; recombinant BLM DNA unwinding, fluorescence dequenching; P54132; 350,000 tested, 0.2% active; Potency, µM (doses to about 56.1 µM), for inactives: top-dose activity change, negative = inhibition, hits mostly inhibitors;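 further: plate controls were vehicle for no effect and no enzyme for full effect; nearly all actives have a fitted effect of over 35% in size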
PGK inhibitor – blocks T. brucei phosphoglycerate kinase; P07378; PGK/GAPDH coupled, Kinase-Glo luminescence, 60 min; Potency, µM (titrated, usually from 57.5 µM), inactives show top-dose activity change, negative = inhibition, actives largely listed as inhibitors; 380,000 tested, 0.043% active; AID 602233; further: nearly all actives have a fitted effect of over 60% in size
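Luminescent ATP detection (Kinase-Glo Plus) follows a 60-minute room-temperature incubation, with wells lacking PGK as controls. Buffer: 100 mM TEA (pH 7.6), 5 mM MgCl2, 0.01% Tween-20. Coupling enzyme GAPDH (100 nM final) supplies unstable 1,3-BPG in-well.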
RECQ1 inh-1 – RECQ1 (human) helicase inhibition; 240,000 tested, 0.54% active; RECQ1 DNA unwinding, red fluorescence kinetic read; P46063; Potency, µM (highest dose often 57.3 µM), without a hit: at the top dose activity, negative = inhibition, hits mostly inhibitors;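 further: plate controls were vehicle for no effect and no enzyme for full effect; nearly all actives have a fitted effect of over 30% in size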
Target sequence (P46063 whole entry, looked up): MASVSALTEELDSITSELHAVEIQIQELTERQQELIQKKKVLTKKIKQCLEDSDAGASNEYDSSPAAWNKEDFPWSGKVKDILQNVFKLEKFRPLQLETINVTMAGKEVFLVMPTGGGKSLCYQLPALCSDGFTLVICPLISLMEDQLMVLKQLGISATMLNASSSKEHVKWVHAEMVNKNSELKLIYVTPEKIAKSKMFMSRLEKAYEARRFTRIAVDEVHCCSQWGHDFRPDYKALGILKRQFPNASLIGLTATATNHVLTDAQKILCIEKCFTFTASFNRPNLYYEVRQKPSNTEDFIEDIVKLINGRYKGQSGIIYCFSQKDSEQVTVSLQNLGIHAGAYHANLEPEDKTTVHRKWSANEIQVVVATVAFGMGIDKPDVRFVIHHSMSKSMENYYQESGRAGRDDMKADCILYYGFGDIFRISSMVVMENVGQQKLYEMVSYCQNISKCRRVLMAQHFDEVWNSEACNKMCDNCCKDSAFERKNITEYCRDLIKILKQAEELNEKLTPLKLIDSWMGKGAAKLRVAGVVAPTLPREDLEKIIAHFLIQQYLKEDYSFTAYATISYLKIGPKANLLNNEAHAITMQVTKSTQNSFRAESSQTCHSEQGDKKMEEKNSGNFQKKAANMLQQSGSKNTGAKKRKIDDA
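RECQ1T1 50 nM; forked duplex (20 bp + 30-nt ss tails) 200 nM, ATP 2 mM final; pH 8.0, 2 mM MgCl2, 2.5 ug/ml poly(dI-dC); 15 min compound preincubation; discontinuous kinetic read over 2 h at RT.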
FEN1 inhibitor – human FEN1 inhibition; P39748; Recombinant FEN1 flap cleavage, fluorescence, 15 min; Potency, µM (highest dose often 114 µM), without a hit: top-dose activity change, negative = inhibition, hits mostly inhibitors; 390,000 tested, 0.35% active; AID 588795; further: nearly all actives have a fitted effect of over 65% in size
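Enzyme 10 nM, 15 min RT preincubation with compound; start with substrate 50 nM final; reads at 0 and 15 min; qHTS titration, four-parameter Hill fit.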
APEX1 inh – blocks human APE1 abasic DNA cleavage | 350,000 tested, 0.35% active | AID 2517 | Potency, µM (top dose mostly 65.8 µM), inactives show top-dose activity change, negative = inhibition, usual class: inhibitors | recombinant APE1, TAMRA/BHQ-2 abasic DNA cleavage fluorescence;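 further: plate controls were vehicle for no effect and reference inhibitor for full effect; nearly all actives have a fitted effect of over 55% in size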
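0.75 nM APE1 + cpd, 15 min RT; start w/ 50 nM TAMRA/BHQ-2 THF-abasic dsDNA; kinetic fluor 525/598 nm ×3 reads @60 s; Δ(read3−read1); normalized to DMSO and NSC13755 control wells.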
RECQ1 conf – confirmation of human RECQ1 helicase inhibitors; shares compounds with RECQ1 inh-1; RECQ1 helicase DNA unwinding, fluorescence; 610 tested, 28% active; Potency, µM (doses to about 229 µM), for the others: top-dose activity change, negative = inhibition, usual class: inhibitors; further: nearly all actives have a fitted effect of over 45% in size
RECQ1 ADP FP – displaces ADP in a fluorescence polarization counter-screen for RECQ1 hits | shares compounds with RECQ1 inh-1 | ADP fluorescence polarization displacement counterscreen | Potency, µM (titrated, usually from 228 µM), for inactives: at the highest dose activity change, negative = inhibition, most hits filed as inhibitors | 530 tested, 27% active; further: nearly all actives have a fitted effect of over 45% in size
RECQ1 inh-2 – confirmation of human RECQ1 helicase inhibitors | recombinant RECQ1 DNA unwinding, red fluorescence | Potency, µM (doses to about 119 µM), without a hit: top-dose activity, negative = inhibition, most hits filed as inhibitors | AID 504841 | shares compounds with RECQ1 inh-1 | 1,100 tested, 15% active; further: nearly all actives have a fitted effect of over 50% in size
The depositor's hits bear a star; i = inactive; u = inconclusive; x = no result shown; + = active, no number; [ ] = another dose, or the depositor's remark. The call rests on the fitted dose curve; in most records, active means well fitted curve in the direction sought with a large enough effect; inconclusive means small, poorly fitted or top-dose-only effect, or another doubt; inactive means no such curve, though single readings can be large; an effect the other way counts as inactive or inconclusive. Unless noted, on the % scale 0 is the no-effect control and ±100 the full control effect; potency means the concentration at half of the fitted maximal effect.

SMILES	BLM helicase inh	PGK inhibitor	RECQ1 inh-1	FEN1 inhibitor	APEX1 inh	RECQ1 inh-2	others
CN(CCCS(=O)(=O)[O-])c1ccc(/C=C/c2ccc3ccccc3[n+]2C)cc1	-8.0%	x	x	-4.7%	-2.8%	x
CCCc1nn(C)c2c(=O)[nH]c(-c3ccccc3OCC)nc12	-4.5%	4.5%	8.6%	4.6%	0.4%	x
COc1ccc(CN(C(=O)c2ccc(-c3ccccc3)[nH]2)C(C(=O)NCC2CCCO2)c2ccc(C)o2)cc1 (stereo not given)	-11.9%	3.1%	25.1µM*	-12.5%	6.1%	-11.7%
Cc1cccc(Nc2nc(N)c([N+](=O)[O-])c(NCc3ccccc3)n2)c1	u	-3.3%	-28.1%	-17.9%	-6.8%	x
CCc1nnc(NC(=O)c2sc3nc4c(cc3c2N)CCCCCC4)s1	-21.1%	0.4%	u	-0.7%	0.6%	u
C=CCN1C(=O)/C(=C/c2ccc(O)cc2)S/C1=N/c1nccs1	-18.2%	-5.4%	0.9%	-8.8%	1.3%	x
CC(Cc1ccc(O)c(O)c1)C(C)Cc1ccc(O)c(O)c1 (stereo not given)	-13.7%	-3.5%	2.24µM*	u	u	x	RECQ1 conf=44.7µM*;RECQ1 ADP FP=8.91µM*
COc1ccc2c(c1OC)C(=O)O[C@H]2C1c2c(cc3c(c2OC)OCO3)CCN1C (stereo not given in full)	-8.2%	x	-14.7%	x	-2.9%	x
COc1ccc(/C=C/c2nccc3c2[nH]c2ccccc23)cc1	x	x	x	-26.3%	x	x
Cc1ccc(C(=O)N/N=C/c2ccc3c(c2)OCO3)o1	-2.1%	-14.2%	1.6%	4.2%	0.6%	x
Cc1cccc(/C=C/C(=O)c2cc(Br)ccc(=O)c2O)c1	-17.4%	i	u	u	-12.4%	u
O=C(CSc1nnc(SCc2ccccc2Cl)s1)N/N=C/c1c[nH]c2ccccc12	-10.5%	-3.9%	-4.9%	3.2%	1.1%	x
O=c1[nH]c2cc3c(cc2cc1CN(Cc1cccs1)Cc1nnnn1Cc1ccco1)OCCO3	-23.5%	-6.7%	u	-9.4%	39.8µM*	-13.4%
COc1cc(SC)ccc1C(=O)Nc1cc(C)c(OCC(=O)N2CCOCC2)c(C)c1	0.8%	5.0%	x	-4.2%	3.9%	x
Cc1cc2nc3c(=O)[nH]c(=O)nc-3n(C)c2cc1C=O	15.8µM*	x	3.16µM*	x	-6.4%	x	RECQ1 conf=+;RECQ1 ADP FP=6.31µM*
O=C(O)C(Cc1ccccc1)N1C(=O)/C(=C/c2cccnc2)SC1=S (stereo not given)	2.4%	9.1%	i	-13.3%	-1.9%	x
Cc1ccc(Cc2cnc(NC(=O)c3ccc4c(c3)CC(c3ccccc3)OC4=O)s2)cc1 (stereo not given)	1.0%	-9.2%	x	5.1%	x	x
Cc1ccccc1CSc1nnnn1-c1ccc(C(N)=O)cc1	-2.9%	-17.7%	x	3.6%	2.7%	x
O=C(O)c1ccc(N2C(=O)/C(=C/c3ccc(-c4ccc([N+](=O)[O-])cc4)o3)C=C2c2ccccc2)cc1	-20.0%	u	17.8µM*	u	u	x	RECQ1 conf=22.4µM*
Cc1ccc(/C=C(\CCC(=O)O)c2nc3ccccc3s2)cc1[N+](=O)[O-]	-3.8%	-7.4%	-4.4%	-11.1%	1.8%	x
COc1cc(OC)c(C2C(C#N)=C(N)OC3=C2C(=O)CC(C)(C)C3)cc1OC (stereo not given)	5.3%	1.5%	-13.9%	6.4%	u	x
CN(C)CCNc1ncnc2oc(-c3ccccc3)c(-c3ccccc3)c12	25.7%	-19.5%	x	u	10.1%	x
